# Laboratory results reported in PubChem BioAssay (Tox21).
# The source made the active and inactive calls. A call without a number means that no potency is given here. Unless noted, calls come from the whole dose curve; as a rule, active = well fitted curve in the direction sought with a large enough effect in the repeat runs; inconclusive = weak or mixed curves; inactive = no such curve, though single readings can be large; an effect the other way counts as inactive or inconclusive.
# Columns and labels:
# [1] = qHTS assay to identify small molecule antagonists of the glucocorticoid receptor (GR) signaling pathway - cell viability counter screen (AID 720693); note: nearly all actives have a fitted effect of over 55% in size
# [2] = qHTS assay for identifying genotoxic compounds that show differential cytotoxicity against isogenic chicken DT40 cell lines with known DNA damage response pathways - wild type cell line (AID 743012); note: nearly all actives have a fitted effect of over 60% in size; note: potency is the fitted concentration of half-maximal effect
# Summary of the method: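 Viability of DNA repair-proficient chicken DT40 cells was assessed by CellTiter-Glo luminescence following 40 h compound exposure at 37 C/5% CO2.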
# [3] = qHTS assay to identify small molecule antagonists of the androgen receptor (AR) signaling pathway - cell viability counter screen (AID 743033; note: nearly all actives have a fitted effect of over 45% in size; note: potency is the fitted concentration of half-maximal effect)
# [4] = qHTS assay to identify small molecule antagonists of the androgen receptor (AR) signaling pathway using the MDA cell line - cell viability counter screen (AID 743041; note: nearly all actives have a fitted effect of over 45% in size)
# Summary of the method: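 qHTS viability read-out; MDA-kb2 AR-luc; R1881-stimulated; 16 h exposure at 37C, 0% CO2; CellTiter-Fluor, 30 min; fluorescence intensity.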
# [5] = qHTS assay to identify small molecule antagonists of the thyroid receptor (TR) signaling pathway (AID 743065); note: nearly all actives have a fitted effect of over 55% in size; note: potency is the fitted concentration of half-maximal effect
# Summary of the method: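 GH3.TRE-Luc rat pituitary cells carrying two TR response elements driving luciferase were plated for 4 h, given compound plus 1 nM T3 (final), and incubated 23.5 h at 37 C. ONE-Glo luminescence measured reporter inhibition; CellTiter-Fluor fluorescence tracked cytotoxicity.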
# [6] = test system: thyroid hormone receptor (rat, GH3 cells); experiment: qHTS assay to identify small molecule agonists of the thyroid receptor (TR) signaling pathway (AID 743066; calls by dose curve)
# [7] = target: Estrogen receptor (Homo sapiens) (UniProt P03372); experiment: qHTS assay to identify small molecule antagonists of the estrogen receptor alpha (ER-alpha) signaling pathway (AID 743069; active = well fitted curve in the direction sought with a large enough effect in the signal ratio in the repeat runs, not every such curve was filed as active; inconclusive = weak or mixed curves, or effect the other way; inactive = no such curve, though single readings can be large or run the other way; the % refers to the signal ratio)
# Chain of Estrogen receptor (Homo sapiens) (P03372 whole entry, looked up): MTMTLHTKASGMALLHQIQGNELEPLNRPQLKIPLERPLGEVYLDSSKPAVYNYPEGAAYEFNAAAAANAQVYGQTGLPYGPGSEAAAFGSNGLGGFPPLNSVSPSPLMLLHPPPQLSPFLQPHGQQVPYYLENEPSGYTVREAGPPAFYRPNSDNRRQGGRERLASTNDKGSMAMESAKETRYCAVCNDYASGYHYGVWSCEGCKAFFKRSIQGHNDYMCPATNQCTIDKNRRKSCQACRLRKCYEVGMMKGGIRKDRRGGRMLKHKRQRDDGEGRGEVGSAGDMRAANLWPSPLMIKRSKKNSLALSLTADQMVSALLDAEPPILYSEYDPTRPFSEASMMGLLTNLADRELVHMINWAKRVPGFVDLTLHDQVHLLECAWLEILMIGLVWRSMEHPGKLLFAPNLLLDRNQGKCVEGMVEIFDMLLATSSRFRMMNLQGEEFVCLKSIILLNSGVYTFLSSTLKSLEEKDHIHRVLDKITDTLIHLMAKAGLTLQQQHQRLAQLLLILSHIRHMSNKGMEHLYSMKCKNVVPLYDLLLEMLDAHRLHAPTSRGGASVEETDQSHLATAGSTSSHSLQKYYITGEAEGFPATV
# Summary of the method: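 Screening used a UAS-driven beta-lactamase reporter integrated into HEK293 cells expressing ER-alpha, stimulated with 17beta-estradiol alongside test compounds over 18 hr at 37C; signal came from LiveBLAzer B/G FRET fluorescence.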
# [8] = qHTS assay to identify small molecule antagonists of the estrogen receptor alpha (ER-alpha) signaling pathway - cell viability counter screen (AID 743074; calls by dose curve; note: nearly all actives have a fitted effect of over 45% in size)
# [9] = target: Estrogen receptor (Homo sapiens) (UniProt P03372); experiment: qHTS assay to identify small molecule agonists of the estrogen receptor alpha (ER-alpha) signaling pathway (AID 743075; calls by dose curve; note: potency is the fitted concentration of half-maximal effect)
# [10] = target: Estrogen receptor (Homo sapiens) (UniProt P03372); experiment: qHTS assay to identify small molecule agonists of the estrogen receptor alpha (ER-alpha) signaling pathway using the BG1 cell line (AID 743079); note: nearly all actives have a fitted effect of over 20% in size; note: potency is the fitted concentration of half-maximal effect
# [11] = qHTS assay to identify small molecule antagonists of the estrogen receptor alpha (ER-alpha) signaling pathway using the BG1 cell line (AID 743080; calls by dose curve;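 note: BG1 cells stimulated with 17beta-estradiol alongside compound; series mostly up to about 70 µM; nearly all actives have a fitted effect of over 25% in size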)
# Summary of the method: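 Seeding, 24 h rest, compound transfer from DMSO, 17beta-estradiol addition, 21.5 h incubation, CellTiter-Fluor (30 min, 37 C), then ONE-Glo (30 min, room temperature): this sequence was run on BG1-Luc-4E2 reporter cells.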
# [12] = qHTS assay to identify small molecule antagonists of the estrogen receptor alpha (ER-alpha) signaling pathway using the BG1 cell line - cell viability counter screen (AID 743081);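 note: compound given together with 17beta-estradiol as the ER stimulus; series mostly up to about 70 µM; nearly all actives have a fitted effect of over 45% in size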
# Aromatase (Homo sapiens) = Aromatase (Homo sapiens) (UniProt P11511); experiment: qHTS assay to identify aromatase inhibitors (AID 743083); note: nearly all actives have a fitted effect of over 55% in size; note: potency is the fitted concentration of half-maximal effect
# Chain of Aromatase (Homo sapiens) (P11511 whole entry, looked up): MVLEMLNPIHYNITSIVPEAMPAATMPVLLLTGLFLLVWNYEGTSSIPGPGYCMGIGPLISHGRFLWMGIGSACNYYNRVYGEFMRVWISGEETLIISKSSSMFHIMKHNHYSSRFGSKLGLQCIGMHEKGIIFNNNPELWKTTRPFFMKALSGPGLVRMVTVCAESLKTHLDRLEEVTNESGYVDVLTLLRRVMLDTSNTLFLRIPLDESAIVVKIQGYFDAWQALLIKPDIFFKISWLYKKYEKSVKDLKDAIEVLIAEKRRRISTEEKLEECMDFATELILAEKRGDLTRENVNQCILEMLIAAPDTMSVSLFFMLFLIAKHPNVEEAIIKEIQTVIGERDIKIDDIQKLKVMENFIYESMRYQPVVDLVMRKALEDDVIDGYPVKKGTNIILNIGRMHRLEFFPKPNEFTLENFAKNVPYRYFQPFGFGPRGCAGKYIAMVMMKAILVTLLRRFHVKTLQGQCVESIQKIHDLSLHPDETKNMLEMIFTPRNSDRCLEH
# [13] = qHTS assay for identifying genotoxic compounds that show differential cytotoxicity against isogenic chicken DT40 cell lines with known DNA damage response pathways - Rev3 mutant cell line (AID 743014); note: nearly all actives have a fitted effect of over 55% in size; note: potency is the fitted concentration of half-maximal effect
# [14] = qHTS assay for identifying genotoxic compounds that show differential cytotoxicity against isogenic chicken DT40 cell lines with known DNA damage response pathways - Rad54/Ku70 mutant cell line (AID 743015); note: nearly all actives have a fitted effect of over 60% in size; note: potency is the fitted concentration of half-maximal effect
# [15] = target: Androgen receptor (Homo sapiens) (UniProt P10275); experiment: qHTS assay to identify small molecule agonists of the androgen receptor (AR) signaling pathway using the MDA cell line (AID 743040; note: nearly all actives have a fitted effect of over 20% in size)
# Chain of Androgen receptor (Homo sapiens) (P10275 whole entry, looked up): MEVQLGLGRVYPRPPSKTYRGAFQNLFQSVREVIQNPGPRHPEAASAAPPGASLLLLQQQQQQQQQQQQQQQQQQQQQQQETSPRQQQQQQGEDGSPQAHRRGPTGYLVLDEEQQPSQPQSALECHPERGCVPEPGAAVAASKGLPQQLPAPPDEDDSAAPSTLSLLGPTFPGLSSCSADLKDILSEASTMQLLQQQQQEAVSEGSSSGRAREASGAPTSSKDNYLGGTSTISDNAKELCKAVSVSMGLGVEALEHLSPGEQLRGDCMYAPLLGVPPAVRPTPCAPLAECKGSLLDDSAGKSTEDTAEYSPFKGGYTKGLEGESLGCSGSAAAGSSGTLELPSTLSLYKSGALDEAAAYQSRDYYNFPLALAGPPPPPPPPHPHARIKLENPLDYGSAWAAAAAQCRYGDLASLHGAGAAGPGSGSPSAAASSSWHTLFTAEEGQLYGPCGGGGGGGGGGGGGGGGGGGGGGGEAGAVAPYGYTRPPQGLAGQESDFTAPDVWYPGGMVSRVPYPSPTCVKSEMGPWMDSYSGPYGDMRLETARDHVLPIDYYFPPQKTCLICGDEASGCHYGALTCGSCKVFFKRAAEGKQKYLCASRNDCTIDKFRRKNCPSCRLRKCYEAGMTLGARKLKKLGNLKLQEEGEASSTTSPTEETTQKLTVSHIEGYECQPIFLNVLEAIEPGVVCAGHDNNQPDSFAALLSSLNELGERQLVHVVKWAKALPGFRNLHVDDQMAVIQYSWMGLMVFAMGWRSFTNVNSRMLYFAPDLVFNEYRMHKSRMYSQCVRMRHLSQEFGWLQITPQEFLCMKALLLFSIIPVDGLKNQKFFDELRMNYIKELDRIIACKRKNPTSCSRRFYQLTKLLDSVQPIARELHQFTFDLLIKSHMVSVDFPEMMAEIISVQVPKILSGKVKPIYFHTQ
# Summary of the method: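 Agonist activity is measured as luciferase luminescence in human MDA-kb2 cells whose MMTV reporter responds to both AR and GR. Compounds in DMSO incubate 16 h at 37C, 0% CO2, and ONE-Glo is read after 30 min.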
# [16] = target: Androgen receptor (Homo sapiens) (UniProt P10275); experiment: qHTS assay to identify small molecule antagonists of the androgen receptor (AR) signaling pathway using the MDA cell line (AID 743042; note: nearly all actives have a fitted effect of over 55% in size; note: potency is the fitted concentration of half-maximal effect)
# Summary of the method: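 MDA-kb2 cells (human breast carcinoma, stably carrying an MMTV-luciferase reporter responsive to AR and GR) were plated at 3,000 cells/well and preincubated 5 hr at 37C, then given compound plus R1881 agonist for 16 h. ONE-Glo luminescence was read.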
# [17] = qHTS assay to identify small molecule antagonists of the thyroid receptor (TR) signaling pathway - cell viability counter screen (AID 743064); note: nearly all actives have a fitted effect of over 50% in size; note: potency is the fitted concentration of half-maximal effect
# Summary of the method: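 Fluorescence from CellTiter-Fluor, added after 23.5 h exposure at 37 °C, reported viability of GH3.TRE-Luc cells co-treated with compound and 1 nM T3. Measured in the same wells as the luciferase TR readout.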
# [18] = target: Androgen receptor (Homo sapiens) (UniProt P10275); experiment: qHTS assay to identify small molecule agonists of the androgen receptor (AR) signaling pathway (AID 743036; active = well fitted activation curve with a large enough effect in the signal ratio in the repeat runs, with a control signal flat, not every such curve was filed as active; inconclusive = weak or mixed curves, or effect the other way; inactive = no such curve, though single readings can be large or run the other way; the % refers to the signal ratio)
# Summary of the method: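 Fluorescence from a beta-lactamase FRET substrate served as read-out in AR-UAS-bla GripTite HEK293 cells. Cells were treated with DMSO-dissolved compounds for 16 h at 37C, then with LiveBLAzer B/G substrate for 2 h at room temperature.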
# [19] = target: Androgen receptor (Homo sapiens) (UniProt P10275); experiment: qHTS assay to identify small molecule antagonists of the androgen receptor (AR) signaling pathway (AID 743035; active = well fitted inhibition curve with a large enough effect in the signal ratio in the repeat runs, not every such curve was filed as active; inconclusive = weak or mixed curves, or effect the other way; inactive = no such curve, though single readings can be large or run the other way; the % refers to the signal ratio; note: potency is the fitted concentration of half-maximal effect)
# Summary of the method: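 Reporter HEK293 cells were exposed to compounds and R1881 overnight (16 h, 37C); beta-lactamase activity was then quantified by FRET fluorescence.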
SMILES,Potency [1],Potency [2],Potency [3],Potency [4],Potency [5],Potency [6],Potency [7],Potency [8],Potency [9],Potency [10],Potency [11],Potency [12],Potency (Aromatase (Homo sapiens)),Potency [13],Potency [14],Potency [15],Potency [16],Potency [17],outcome [18],Potency [19]
CCOP(=S)(Oc1ccc([N+](=O)[O-])cc1)c1ccccc1 (stereo not drawn),inactive,inactive,inactive,inactive,inactive,inactive,inactive,inactive,inactive,27.3 µM (active),inactive,inactive,inactive,,,,,,,
NCCCNCCCN,inactive,,49.7 µM (active),,62.1 µM (active),,,,,,,inactive,62.1 µM (active),55.3 µM (active),62.1 µM (active),inactive,inactive,62.1 µM (active),,
CCCCNP(N)(N)=S,inactive,,inactive,inactive,,inactive,inactive,inactive,inactive,,,inactive,inactive,inactive,inactive,,,inactive,,
Cc1cc(=O)[nH]o1,inactive,inactive,inactive,inactive,,,inactive,inactive,inactive,inactive,inactive,inactive,inactive,,,inactive,inactive,inactive,inactive,
Cc1c(F)c(F)c(COC(=O)C2C(/C=C(\Cl)C(F)(F)F)C2(C)C)c(F)c1F (stereo not drawn),inactive,,inactive,,,inactive,inactive,inactive,inactive,inactive,inactive,inactive,inactive,inactive,,,,inactive,,
COc1cc(Cl)c(OC)cc1Cl,inactive,,inactive,inactive,inactive,inactive,inactive,inactive,inactive,inactive,,inactive,inactive,inactive,,,,,,
O=C(O)c1ccccc1C(=O)Nc1cccc2ccccc12,inactive,,inactive,inactive,inactive,inactive,,inactive,,,,inactive,inactive,54.5 µM (active),,,,,,
Brc1ccc(Oc2ccccc2)cc1,inactive,,inactive,inactive,,inactive,inactive,inactive,inactive,inactive,,inactive,inactive,inactive,,,,inactive,,
CCCCCCCCCC(=O)O[C@H]1CC[C@H]2[C@@H]3CCC4=CC(=O)CC[C@@H]4[C@H]3CC[C@]12C,inactive,inactive,inactive,inactive,inactive,inactive,,,0.848 µM [inconclusive] (active),0.188 µM (active),inactive,inactive,inactive,,inactive,,,inactive,,
C=CC(=O)OCCCCO,inactive,,inactive,inactive,,inactive,,inactive,,inactive,,inactive,,,61.1 µM (active),,,,,
Nc1ccc([N+](=O)[O-])cc1[N+](=O)[O-],inactive,,inactive,,,inactive,inactive,inactive,inactive,inactive,inactive,,inactive,53.1 µM (active),66.8 µM (active),inactive,inactive,,,
CC(C)(CCl)C(=O)Cl,inactive,,inactive,inactive,inactive,inactive,,inactive,,,,inactive,inactive,,inactive,,,inactive,,
CCOC(=O)C(Cl)C(C)=O (stereo not drawn),inactive,,inactive,inactive,,inactive,inactive,inactive,inactive,inactive,,inactive,inactive,,inactive,,,inactive,,
c1ccoc1,inactive,inactive,inactive,inactive,inactive,inactive,,inactive,inactive,,inactive,inactive,inactive,,inactive,,,inactive,,
CCOS(C)(=O)=O,inactive,inactive,inactive,inactive,inactive,inactive,,inactive,,,,inactive,inactive,,inactive,,,inactive,,
CC(C)(C)C(O)C(Oc1ccc(Cl)cc1)n1cncn1 (stereo not drawn),,,inactive,,,inactive,,,,,,,21.1 µM (active),32.5 µM (active),45.8 µM (active),,,,,
c1cc2ccc3cccc4ccc(c1)c2c34,,71.9 µM (active),,,,inactive,,,inactive,inactive,inactive,,inactive,,67.9 µM (active),inactive,inactive,,,
N#CCC#N,inactive,,inactive,inactive,48.6 µM (active),inactive,inactive,inactive,inactive,inactive,inactive,inactive,inactive,,,inactive,inactive,61.1 µM (active),,
OC(c1ccc(Cl)cc1)(c1ccc(Cl)cc1)c1cccnc1,,9.69 µM (active),54.9 µM (active),inactive,,inactive,,inactive,inactive,,,inactive,,8.63 µM (active),8.63 µM (active),inactive,61.1 µM (active),61.1 µM (active),inactive,34.7 µM (active)
